Reference: PubChem BioAssay AID686978 (National Center for Advancing Translational Sciences (NCATS), 2013)
“And” between values parts separate entries of the source, which are not always exact repeats. Identical values can stand only once. Screen size: about 420,000 compounds; about 64,000 (15%) were called active. Inconclusive results (about 27%) are left out. The entries come from a sample that favours actives as a whole. A number with no mark means an inactive call. Calls come from the whole dose curve; as a rule, active = well fitted inhibition curve with a large enough effect; inconclusive = small, poorly fitted or top-dose-only effect; inactive = flat fitted curve, though single readings scatter.

test: qHTS for Inhibitors of human tyrosyl-DNA phosphodiesterase 1 (TDP1): qHTS in cells in absence of CPT; details: DT40 Tdp1-/- hTDP1 cells, no CPT, ATP luminescence, 48 h; series mostly up to 46.2 µM; activity change, negative = growth inhibition: at the top concentration; note: nearly all actives have a fitted effect of over 55% in size
In short: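 DT40 Tdp1-/-;hTDP1 cells, no CPT (DMSO vehicle only), 400 cells/well; compounds pin-transferred; ≥48 hr, 37 °C; CellTiter-Glo 30 min RT dark, luminescence read.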
% is set by controls: 0 for no effect and ±100 for the full control effect; potency is the fitted concentration of half-maximal effect.

Row | Structure (SMILES) | activity change, negative = growth inhibition | Potency
1 | CC1CCC(N(C)C2CCN(C)CC2)CC1 (centres undefined) | -18.5% | 
2 | OC[C@@H]1CN(Cc2ccncc2)C[C@H](n2cnc3c(N4CCN(c5ccccc5)CC4)ncnc32)O1 |  | 2.91 µM (active)
3 | O=C(N/N=C/c1c(O)n(C2CC2)c(=S)[nH]c1=O)c1ccccc1Cl | 12.7% | 
4 | c1csc(CN2CC3(CCNCC3)C2)n1 | -19.2% | 
5 | CCOC(=O)CC1=C(C(=O)OCC)C2(C(=O)N1)C(C(=O)OC)=C(N)Oc1ccccc12 (centres undefined) | 0.689% | 
6 | CSc1nc2ccc(C)cc2c(=O)n1-c1cccnc1 | -9.55% | 
7 | COc1cccc(OC)c1C(=O)NC(=S)N1C[C@H]2C[C@H](C1)c1cccc(=O)n1C2 | 0.63% | 
8 | OC(CNC1CCCCC1)c1ccccc1 (centres undefined) | -4.78% | 
9 | O=C(CCC(=O)N1C[C@H]2C[C@@H](C1)c1cccc(=O)n1C2)NCc1ccccc1C(F)(F)F | -0.958% | 
10 | C#C[C@]1(OC(=O)CCCCCC)CC[C@H]2[C@@H]3CCC4=CC(=O)CC[C@@H]4[C@H]3CC[C@@]21C | -21.7% | 
11 | CCOc1ccc(-c2cc(C)[n+](CCN(CC)CC)c(-c3ccc(OCC)cc3)c2)cc1 |  | 0.184 µM (active)
12 | COP(=O)(OC)C(NC(=O)c1ccc(C)cc1)C(Cl)(Cl)Cl (centres undefined) |  | inactive
13 | Cc1ccc(-c2nc3ccccc3c(=O)n2-c2ccc(Br)cn2)cc1 | -24.3% | 
14 | CC(=O)c1ccc(S(=O)(=O)N2CCN(c3nc4c(C)c(C)ccc4cc3C#N)CC2)cc1 |  | 12.6 µM (active)
15 | N=c1ccccn1Cc1ccccc1 | -7.46% | 
16 | CCC1(CC(C)c2ccccc2)C(=O)NC(=O)NC1=O (centres undefined) | -14.9% | 
17 | O=C1NC(=O)N(Cc2ccco2)C(=O)/C1=C\c1cccn1CCOc1ccccc1 | -1.44% | 
18 | N[C@H](Cc1o[nH]c(=O)c1Cl)C(=O)O | -6.29% | 
19 | CC(C)=C[C@@H]1[C@@H](C(=O)OCc2coc(Cc3ccccc3)c2)C1(C)C | -4.94% | 
20 | C[C@@H]1Cn2cnc(C(=O)Nc3ccc(CNC(=O)OC(C)(C)C)cc3)c2C(=O)N1 | -111% | 
21 | CCCCC/C=C\C/C=C\C/C=C\CCCCCCC(=O)NCCO | -2.66% [at 4.12 µM] | 
22 | C[C@]12CCC3C(CC[C@H]4[C@H](O)[C@H](O)CC[C@]34C)C1CC[C@@H]2O (some centres undefined) | -15.9% | 
23 | c1ccc(CCCCN2CCC(c3ccccc3)CC2)cc1 |  | 11.9 µM (active) and 18.4 µM (active)
24 | Cc1ccc(C(C)C)c(OCC(=O)N2CCN(CC(=O)N3CCOCC3)CC2)c1 | -17.4% | 
25 | Cc1cc(N2C(=O)C3CCCN3C2c2ccc(Cl)c(Cl)c2)no1 (centres undefined) |  | inactive

Row | Structure (SMILES) | activity change, negative = growth inhibition | Potency
26 | O=C(O)C1CSC(c2cccnc2)N1 (centres undefined) | -11.6% | 
27 | COc1ccccc1N=Nc1c(O)[nH]c(=S)[nH]c1=O | -17.8% | 
28 | CCOP(=O)(OCC)C(Cc1ccccc1)N=C(c1ccccc1)c1ccccc1 (centres undefined) |  | 14.6 µM (active)
29 | N#CC(C#N)=Cc1cc(O)c(O)c([N+](=O)[O-])c1 | -19.8% | 
30 | CN(C)/C=C(\C=[N+](C)C)c1[nH]ncc1[N+](=O)[O-] | 7.97% | 
31 | CC(=O)N(C1=NCCCS1)c1ccccc1F | -3.5% | 
32 | C#C[C@]1(O)CC[C@H]2[C@@H]3CCC4=C/C(=N/O)CC[C@@H]4[C@H]3CC[C@@]21CC |  | 21.1 µM (active)
33 | CNCC[C@H](Oc1ccc(C(F)(F)F)cc1)c1ccccc1 |  | 8.41 µM (active) and 14.6 µM (active)
34 | c1ccc2sc(C3CCCNC3)nc2c1 (centres undefined) | -13% | 
35 | CN(C)CC1Oc2ccccc2OC1(O)c1ccccc1 (centres undefined) |  | 2.06 µM (active)
36 | Cc1ccc(-c2cc(C(=O)N3CCC4(CC3)OCCO4)no2)cc1 | -26.7% | 
37 | CCCCCn1c(=O)c(C(=O)Nc2c(C)n(C)n(-c3ccccc3)c2=O)c(O)c2ccccc21 |  | 4.61 µM (active)
38 | Cc1cc(C(=O)OCC(=O)Nc2c(F)cccc2F)c(C)n1C1CC1 | 2.09% | 
39 | CCOP(=O)(OCC)C(NC(=O)c1ccc(C)cc1)C(Cl)(Cl)Cl (centres undefined) | -1.8% | 
40 | CN1CCN(Cc2ccc(OC(F)(F)F)cc2)CC1 | -2.54% | 
41 | COc1ccc(-n2c(O)c(C(C)=Nc3ccc4c(c3)CCC4)c(=O)[nH]c2=O)cc1 | -28.5% | 
42 | C[C@@H]1CC[C@@]2(OC1)O[C@H]1C[C@H]3[C@@H]4CC=C5C[C@@H](O)[C@H](O)C[C@]5(C)C4CC[C@]3(C)[C@H]1[C@@H]2C (some centres undefined) |  | 18.4 µM (active)
43 | CC(=O)Nc1ccccc1C(=O)OCC(=O)c1cccc2ccccc12 | -16.9% | 
44 | CN1CC[C@H](c2c(O)cc(O)c3c(=O)cc(-c4ccccc4Cl)oc23)[C@H](O)C1 |  | 0.0282 µM (active)
45 | COC(=O)C1=C(c2ccc(Cl)c(C(F)(F)F)c2)C[C@@H]2CC[C@H]1N2C(=O)NC1CC1 |  | 10.3 µM (active)
46 | COC1C(O)C(C)OC(OC2CCC3(C=O)C(CCC4C3CCC3(C)C(C5=CC(=O)OC5)CCC43O)C2)C1O (centres undefined) |  | 0.206 µM (active)
47 | c1cncc(CNCCc2c[nH]c3ccccc23)c1 | -6.22% | 
48 | COC(=O)C1=C(c2ccccc2)C[C@@H]2CC[C@H]1N2C(=O)N1CCCCC1 |  | 6.51 µM (active)
49 | CC(=O)Cc1ccc(OC(C)C)cc1 | -10.7% | 
